The values that follow come from PubChem BioAssay AID2687 (National Center for Advancing Translational Sciences (NCATS), 2010).

The structures appear in SMILES notation. Calls of active or inactive are those of the source.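 Rule for the calls: active = potency half-maximal inhibitory concentration below 100 µM; inconclusive = dose-dependent response but potency above 100 µM; inactive = the rest.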

Lysine-specific demethylase 4E (Homo sapiens), sequence (B2RXH2 1-337 limits assumed): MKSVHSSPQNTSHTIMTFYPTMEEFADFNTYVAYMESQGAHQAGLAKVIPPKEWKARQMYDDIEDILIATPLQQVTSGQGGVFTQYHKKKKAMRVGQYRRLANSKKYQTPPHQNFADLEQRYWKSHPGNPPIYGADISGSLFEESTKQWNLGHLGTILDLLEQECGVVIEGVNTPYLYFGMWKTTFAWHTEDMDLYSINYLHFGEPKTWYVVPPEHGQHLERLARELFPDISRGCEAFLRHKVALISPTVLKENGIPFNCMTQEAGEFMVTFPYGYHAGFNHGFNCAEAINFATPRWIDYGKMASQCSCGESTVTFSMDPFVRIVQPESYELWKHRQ

The test has as its target Lysine-specific demethylase 4E (Homo sapiens) (UniProt B2RXH2). Briefly: AlphaScreen Assay for Inhibitors of Human Jumonji Domain Containing 2E (JMJD2E). Particulars: recombinant JMJD2E, H3K9me3 peptide demethylation. The text has this:
The fine interplay among methylation states of several lysine residues on the tails of histone proteins is a major determinant of the transcriptional state of the associated DNA coding regions and is commonly referred to as the histone code. Histone lysine demethylases catalyze the removal of methyl groups from methylated lysine sidechains on histones H3 and H4, thus antagonizing the reactions catalyzed by histone lysine methyltransferases. […] In search for novel inhibitors of JMJD2E demethylase, a member of the largest set of histone demethylases belonging to the Fe(II) and 2-oxoglutarate oxygenase (2OG) superfamily, we performed a quantitative high-throughput screen (Inglese 2006). See AID 2147 for details on the primary screen. The assay here is a secondary AlphaScreen screen used to validate follow-up compounds. References: Inglese, J., Auld, D., Jadhav, A., Johnson, R., Simeonov, A., Yasgar, A., Zheng, W. and Austin, C. […]
Assay Buffer: 50 mM HEPES pH7.5, 0.01% Tween-20, 0.1% BSA (Cohn Fraction V; Sigma A7030) Peptide: biotin-[…](me3/2)STGGKA Antibody: Abcam Ab1220, Anti-H3K9Me2 Final concentration of components in enzyme reaction: JMJD2E 5 nM, Peptide 30 nM, […] L-Ascorbic Acid, […], DMSO 0.1% Alphascreen beads made up in the dark in assay buffer and pre-incubated for 1 hour in the dark. […] Read plate on BMG Labtech Pherastar FS
In the case of `Oc1ccc(CNc2cccc(F)c2)c2cccnc12`, the Potency was 1490 nM (active). Then `O=S(=O)(Nc1ccc(O)c2ncccc12)c1ccccc1F`, with 435 nM (active).
